Measured values published in PubChem BioAssay (NCI).
Values joined by “and” are separate entries in the source; they are usually repeats but may differ in a detail not shown here. Equal values may be shown once. About 83,000 compounds went through this panel and 20% of them were active in at least one assay; those are over-represented in the sample as a whole.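 Single-concentration screen, 48 h exposure, 96-well plates. Endpoint: percent growth. Below 10 = active.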 Active and inactive are the calls of the source.

Columns and labels:
Assay in all cases: NCI-60 one-dose screen, 48 h (100 = growth as untreated, 0 = no growth, -100 = all killed)
Conditions in all cases: 10 µM unless noted
MOLT-4 leukemia = tested on: MOLT-4 leukemia
SR leukemia = tested on: SR leukemia
RPMI-8226 leukemia = tested on: RPMI-8226 leukemia
OVCAR-8 ovarian = tested on: OVCAR-8 ovarian
OVCAR-5 ovarian = tested on: OVCAR-5 ovarian
OVCAR-4 ovarian = tested on: OVCAR-4 ovarian
SK-OV-3 ovarian = tested on: SK-OV-3 ovarian
IGROV1 ovarian = tested on: IGROV1 ovarian
OVCAR-3 ovarian = tested on: OVCAR-3 ovarian
HS 578T breast = tested on: HS 578T breast
NCI/ADR-RES ovarian = tested on: NCI/ADR-RES ovarian
T-47D breast = tested on: T-47D breast
BT-549 breast = tested on: BT-549 breast
MDA-MB-435 melanoma = tested on: MDA-MB-435 melanoma
SW-620 colon = tested on: SW-620 colon
MCF7 breast = tested on: MCF7 breast
HCT-116 colon = tested on: HCT-116 colon
HCC-2998 colon = tested on: HCC-2998 colon
KM12 colon = tested on: KM12 colon

Measured: growth

CC[C@H](C)[C@H](NC(=O)c1cnccn1)C(=O)N(C)[C@H](C[C@@H](OC(C)=O)c1nc(C(=O)N[C@@H](Cc2ccccc2)C[C@H](C)C(=O)OC)cs1)C(C)C
inactive: MOLT-4 leukemia 17.9% | SR leukemia 15.9% | RPMI-8226 leukemia 22.5% | OVCAR-8 ovarian 15.2% | OVCAR-5 ovarian 42.4% | OVCAR-4 ovarian 45.9% | SK-OV-3 ovarian 20.6% | IGROV1 ovarian 32% | HS 578T breast 11.9% | NCI/ADR-RES ovarian 14.4% | T-47D breast 61.2% | SW-620 colon 23.6% | MCF7 breast 15.5% | HCC-2998 colon 22.3%
active: OVCAR-3 ovarian -10.2% | BT-549 breast -7.25% | MDA-MB-435 melanoma -37.6% | HCT-116 colon -9.21% | KM12 colon 3.34%

CC[PH+](CC)CC.O=COC1OC([S-])C(OC=O)C(OC=O)C1OC=O.[Au+] (configuration not stated)
inactive: HS 578T breast 14.5% | NCI/ADR-RES ovarian 18.7%
active: MOLT-4 leukemia -29.1% | SR leukemia -18.4% | RPMI-8226 leukemia -27.2% | OVCAR-8 ovarian 1.43% | OVCAR-5 ovarian -98.5% | OVCAR-4 ovarian -89.8% | SK-OV-3 ovarian -45.5% | IGROV1 ovarian -78.3% | OVCAR-3 ovarian -91.8% | T-47D breast -82.7% | BT-549 breast -80.8% | MDA-MB-435 melanoma -72.2% | SW-620 colon -76.3% | MCF7 breast -69.2% | HCT-116 colon -50.3% | HCC-2998 colon -90% | KM12 colon -78.9%

O=C1NC(=O)C(=Cc2ccccc2)C(=O)N1
inactive: MOLT-4 leukemia 81.5% and 109% | SR leukemia 89.7% and 107% | RPMI-8226 leukemia 112% and 110% | OVCAR-8 ovarian 104% | OVCAR-5 ovarian 108% | OVCAR-4 ovarian 109% and 112% | SK-OV-3 ovarian 106% and 107% | IGROV1 ovarian 92.5% and 104% | OVCAR-3 ovarian 102% and 111% | HS 578T breast 119% and 103% | NCI/ADR-RES ovarian 100% and 103% | T-47D breast 94.8% and 105% | BT-549 breast 106% and 116% | MDA-MB-435 melanoma 113% and 104% | SW-620 colon 103% and 105% | MCF7 breast 145% and 102% | HCT-116 colon 94% and 102% | HCC-2998 colon 99.6% and 117% | KM12 colon 114% and 108%

Cc1c(C)c(N)c(C)c(C)c1N
inactive: MOLT-4 leukemia 84.1% | SR leukemia 69.5% | RPMI-8226 leukemia 98.7% | OVCAR-8 ovarian 83.8% | OVCAR-5 ovarian 85.1% | OVCAR-4 ovarian 75.6% | SK-OV-3 ovarian 91.3% | IGROV1 ovarian 80.7% | OVCAR-3 ovarian 115% | HS 578T breast 114% | NCI/ADR-RES ovarian 96.1% | T-47D breast 92.6% | BT-549 breast 104% | MDA-MB-435 melanoma 107% | SW-620 colon 51.8% | MCF7 breast 46.5% | HCT-116 colon 59.3% | HCC-2998 colon 106% | KM12 colon 98.4%

C[Se]/C=C1/C(=O)N(c2c(Cl)cccc2Cl)c2ccccc21
inactive: MOLT-4 leukemia 10.2% | OVCAR-5 ovarian 28.7% | OVCAR-4 ovarian 34.3% | SK-OV-3 ovarian 61.5% | IGROV1 ovarian 44.7% | OVCAR-3 ovarian 20.3% | HS 578T breast 13% | T-47D breast 65.8% | SW-620 colon 19.3% | MCF7 breast 17.3% | HCT-116 colon 11.4% | HCC-2998 colon 77.2% | KM12 colon 72%
active: SR leukemia 2.07% | RPMI-8226 leukemia 2.93% | OVCAR-8 ovarian -15.2% | NCI/ADR-RES ovarian 9.06% | BT-549 breast -35.6% | MDA-MB-435 melanoma -30.3%

O=C(NC(Cl)=C(Cl)Cl)P(=O)(c1ccccc1)c1ccccc1
inactive: MOLT-4 leukemia 87.1% | SR leukemia 88.3% | RPMI-8226 leukemia 101% | OVCAR-8 ovarian 126% | OVCAR-5 ovarian 105% | OVCAR-4 ovarian 101% | SK-OV-3 ovarian 107% | IGROV1 ovarian 95% | OVCAR-3 ovarian 115% | HS 578T breast 113% | NCI/ADR-RES ovarian 107% | T-47D breast 105% | BT-549 breast 109% | MDA-MB-435 melanoma 92% | SW-620 colon 112% | MCF7 breast 97.3% | HCT-116 colon 106% | HCC-2998 colon 114% | KM12 colon 106%

O=[N+]([O-])c1cc(Cl)c(Cl)c([N+](=O)[O-])c1Cl
inactive: MOLT-4 leukemia 13.3% | SR leukemia 11.2% | RPMI-8226 leukemia 29.7% | OVCAR-8 ovarian 38.9% | OVCAR-5 ovarian 107% | OVCAR-4 ovarian 29.3% | SK-OV-3 ovarian 105% | IGROV1 ovarian 28.9% | OVCAR-3 ovarian 10% | HS 578T breast 106% | NCI/ADR-RES ovarian 80% | BT-549 breast 96.8% | MDA-MB-435 melanoma 89.3% | MCF7 breast 20.1% | HCC-2998 colon 109% | KM12 colon 26%
active: T-47D breast 0.463% | SW-620 colon -61.9% | HCT-116 colon -77.1%

Cc1ccc(P(=O)(O)O)cc1
inactive: MOLT-4 leukemia 116% | SR leukemia 97.9% | RPMI-8226 leukemia 112% | OVCAR-8 ovarian 110% | OVCAR-5 ovarian 114% | OVCAR-4 ovarian 101% | SK-OV-3 ovarian 128% | IGROV1 ovarian 111% | OVCAR-3 ovarian 118% | HS 578T breast 97.7% | NCI/ADR-RES ovarian 106% | T-47D breast 98.8% | BT-549 breast 122% | MDA-MB-435 melanoma 107% | SW-620 colon 105% | MCF7 breast 98.6% | HCT-116 colon 104% | HCC-2998 colon 103% | KM12 colon 104%

CC[C@H](C)[C@H](NC(=O)CN(C)C)C(=O)N(C)[C@H](C[C@@H](OC(C)=O)c1nc(C(=O)NC23C4C5C2C2C3C4C52C(=O)OC)cs1)C(C)C (some centres not stated)
active: OVCAR-3 ovarian -34% | BT-549 breast 4.22% | MDA-MB-435 melanoma -59.9% | HCT-116 colon -2.36%
inactive: MOLT-4 leukemia 11% | SR leukemia 10.4% | RPMI-8226 leukemia 20.1% | OVCAR-8 ovarian 21.6% | OVCAR-5 ovarian 71.4% | OVCAR-4 ovarian 48.7% | SK-OV-3 ovarian 35.1% | IGROV1 ovarian 36.3% | HS 578T breast 19.8% | NCI/ADR-RES ovarian 63.7% | T-47D breast 62.9% | SW-620 colon 25.9% | MCF7 breast 21.6% | HCC-2998 colon 18.5% | KM12 colon 13.2%

C/C(=C\c1ccn(-c2ccc(N)c(C(F)(F)F)c2)n1)[C@@H]1C[C@@H]2O[C@]2(C)CCC[C@H](C)[C@H](O)[C@@H](C)C(=O)C(C)(C)[C@@H](O)CC(=O)O1
inactive: MOLT-4 leukemia 10.2% | OVCAR-8 ovarian 28.4% | OVCAR-5 ovarian 23% | OVCAR-4 ovarian 55.1% | SK-OV-3 ovarian 45% | IGROV1 ovarian 40.4% | HS 578T breast 25.1% | T-47D breast 47.6% | BT-549 breast 28.2% | SW-620 colon 44.5% | MCF7 breast 17% | KM12 colon 20.6%
active: SR leukemia 7.67% | RPMI-8226 leukemia 9.58% | OVCAR-3 ovarian -0.83% | NCI/ADR-RES ovarian 0.324% | MDA-MB-435 melanoma -26.8% | HCT-116 colon 9.04% | HCC-2998 colon 0.272%

COc1cc2c(cc1OC)[C@@H]1C(=O)c3ccc4c(c3O[C@@H]1CO2)C[C@H](C(C)C)O4
inactive: MOLT-4 leukemia 37% | OVCAR-8 ovarian 54.7% | OVCAR-5 ovarian 93.7% | OVCAR-4 ovarian 42.3% | SK-OV-3 ovarian 75.9% | IGROV1 ovarian 81.6% | OVCAR-3 ovarian 83.1% | HS 578T breast 115% | NCI/ADR-RES ovarian 34.9% | T-47D breast 33.2% | BT-549 breast 44.8% | MDA-MB-435 melanoma 51.4% | SW-620 colon 84.7% | MCF7 breast 46.3% | HCT-116 colon 39.4% | HCC-2998 colon 76.1% | KM12 colon 65.6%
active: SR leukemia 9.36% | RPMI-8226 leukemia -9.79%

C[C@]12CCc3sc(Nc4ccc(F)cc4)nc3C1=CC[C@@H]1[C@@H]2CC[C@]2(C)C(=O)CC[C@@H]12
inactive: MOLT-4 leukemia 15.8% | SR leukemia 19.5% | OVCAR-8 ovarian 68.4% | OVCAR-5 ovarian 100% | OVCAR-4 ovarian 76.8% | SK-OV-3 ovarian 90% | IGROV1 ovarian 75.2% | OVCAR-3 ovarian 24.1% | HS 578T breast 55.3% | NCI/ADR-RES ovarian 80.3% | T-47D breast 80% | BT-549 breast 43.8% | MDA-MB-435 melanoma 57% | SW-620 colon 35.4% | MCF7 breast 20% | HCT-116 colon 17.7% | HCC-2998 colon 95.1% | KM12 colon 72.2%
active: RPMI-8226 leukemia 2.21%

CCCCS(=O)(=O)Cl
inactive: MOLT-4 leukemia 116% | SR leukemia 104% | RPMI-8226 leukemia 109% | OVCAR-8 ovarian 105% | OVCAR-5 ovarian 104% | OVCAR-4 ovarian 97.8% | SK-OV-3 ovarian 110% | IGROV1 ovarian 116% | OVCAR-3 ovarian 120% | HS 578T breast 102% | NCI/ADR-RES ovarian 107% | T-47D breast 100% | BT-549 breast 104% | MDA-MB-435 melanoma 108% | SW-620 colon 112% | MCF7 breast 97.7% | HCT-116 colon 97.6% | HCC-2998 colon 124% | KM12 colon 114%
